{"source": "the supplement of paper PMC13380429", "key": {"[1]": {"tested_on": "Vero E6 infected with SARS-CoV-2", "experiment": "morphology score (similarity to uninfected cells); higher = more like uninfected cells", "conditions": "24 h"}, "[2]": {"tested_on": "Vero E6 infected with SARS-CoV-2", "experiment": "SARS-CoV-2 infection rate relative to infected DMSO; higher = more infection, active = 60 or less", "conditions": "24 h"}}, "data": [{"compound": "Cc1ccc(-c2ncc[nH]2)cc1NC(=O)c1ccc(OCc2ccccn2)cc1", "note": "(10 µM)", "values": [{"measurement": "morphology score", "setting": "[1]", "value": 0.0587}, {"measurement": "SARS-CoV-2 infection rate", "setting": "[2]", "value": "97% (inactive)"}]}, {"compound": "O=C(O)CCC(=O)Nc1ccc(S(=O)(=O)Nc2nccs2)cc1", "note": "[succinylsulfathiazole] (10 µM)", "values": [{"measurement": "morphology score", "setting": "[1]", "value": 0.0689}, {"measurement": "SARS-CoV-2 infection rate", "setting": "[2]", "value": "100% (inactive)"}]}, {"compound": "C[C@]12CCC(=O)C=C1C=C[C@@H]1[C@@H]2CC[C@@]2(C)[C@H]1CC[C@@]21CCC(=O)O1", "note": "[canrenone] (10 µM)", "values": [{"measurement": "morphology score", "setting": "[1]", "value": 0.219}, {"measurement": "SARS-CoV-2 infection rate", "setting": "[2]", "value": "94% (inactive)"}]}, {"compound": "Cc1cc(/C=C/C#N)cc(C)c1Nc1ccnc(Nc2ccc(C#N)cc2)n1", "note": "[rilpivirine] (0.833333 µM)", "values": [{"measurement": "morphology score", "setting": "[1]", "value": 0.136}, {"measurement": "SARS-CoV-2 infection rate", "setting": "[2]", "value": "111% (inactive)"}]}, {"compound": "c1ccc2c(c1)CCC[C@H]2Nc1nc2ccccc2[nH]1", "note": "(10 µM)", "values": [{"measurement": "morphology score", "setting": "[1]", "value": 0.268}, {"measurement": "SARS-CoV-2 infection rate", "setting": "[2]", "value": "89% (inactive)"}]}, {"compound": "C[C@@H](NCc1cc(Br)cc2nc(O)c(O)nc12)P(=O)(O)O", "note": "(10 µM)", "values": [{"measurement": "morphology score", "setting": "[1]", "value": 0.0389}, {"measurement": "SARS-CoV-2 infection rate", "setting": "[2]", "value": "101% (inactive)"}]}, {"compound": "NCCCCCC(O)(P(=O)(O)O)P(=O)(O)O", "note": "[neridronic-acid] (10 µM)", "values": [{"measurement": "morphology score", "setting": "[1]", "value": 0.208}, {"measurement": "SARS-CoV-2 infection rate", "setting": "[2]", "value": "91% (inactive)"}]}, {"compound": "CC(=O)OCC(=O)[C@@]12OC(C)(C)O[C@@H]1C[C@H]1[C@@H]3C[C@H](F)C4=CC(=O)C=C[C@]4(C)[C@@]3(F)[C@@H](O)C[C@@]12C", "note": "[fluocinonide] (10 µM)", "values": [{"measurement": "morphology score", "setting": "[1]", "value": 0.184}, {"measurement": "SARS-CoV-2 infection rate", "setting": "[2]", "value": "104% (inactive)"}]}, {"compound": "COc1cc(/C=C/C(N)=O)cc(OC)c1OC", "note": "[cintriamide] (10 µM)", "values": [{"measurement": "morphology score", "setting": "[1]", "value": -0.0883}, {"measurement": "SARS-CoV-2 infection rate", "setting": "[2]", "value": "110% (inactive)"}]}, {"compound": "CC(C)(Cc1c[nH]c2ccc(Cl)cc12)NCCOc1ccccc1OCC1CC1", "note": "(0.833333 µM)", "values": [{"measurement": "morphology score", "setting": "[1]", "value": 0.193}, {"measurement": "SARS-CoV-2 infection rate", "setting": "[2]", "value": "110% (inactive)"}]}, {"compound": "CN1CCN(c2ccc3[nH]c(-c4ccc5[nH]c(-c6ccc(O)cc6)nc5c4)nc3c2)CC1", "note": "[pibenzimol] (10 µM)", "values": [{"measurement": "morphology score", "setting": "[1]", "value": 0.0018}, {"measurement": "SARS-CoV-2 infection rate", "setting": "[2]", "value": "110% (inactive)"}]}, {"compound": "CN(C)CC(c1ccc(O)cc1)C1(O)CCCCC1", "note": "(stereo unspecified) [desvenlafaxine] (10 µM)", "values": [{"measurement": "morphology score", "setting": "[1]", "value": 0.0229}, {"measurement": "SARS-CoV-2 infection rate", "setting": "[2]", "value": "106% (inactive)"}]}, {"compound": "Cc1cc(C(=CNc2ccc(Cl)cc2)C(=O)Nc2ccc(Cl)cc2)on1", "note": "(10 µM)", "values": [{"measurement": "morphology score", "setting": "[1]", "value": 0.005}, {"measurement": "SARS-CoV-2 infection rate", "setting": "[2]", "value": "103% (inactive)"}]}, {"compound": "Cc1c(O)cccc1C(=O)N[C@@H](CSc1ccccc1)[C@H](O)CN1C[C@H]2CCCC[C@H]2C[C@H]1C(=O)NC(C)(C)C", "note": "[nelfinavir] (10 µM)", "values": [{"measurement": "morphology score", "setting": "[1]", "value": 0.722}, {"measurement": "SARS-CoV-2 infection rate", "setting": "[2]", "value": "47.5% (active)"}]}, {"compound": "C=CCn1c(=O)c2cnc(Nc3ccc(N4CCN(C)CC4)cc3)nc2n1-c1cccc(C(C)(C)O)n1", "note": "(10 µM)", "values": [{"measurement": "morphology score", "setting": "[1]", "value": -0.0169}, {"measurement": "SARS-CoV-2 infection rate", "setting": "[2]", "value": "96% (inactive)"}]}, {"compound": "c1cnc(N2CCN(Cc3ccc4c(c3)OCO4)CC2)nc1", "note": "[piribedil] (10 µM)", "values": [{"measurement": "morphology score", "setting": "[1]", "value": 0.0979}, {"measurement": "SARS-CoV-2 infection rate", "setting": "[2]", "value": "98.5% (inactive)"}]}, {"compound": "CCOC(=O)CCNc1cc(N2CCc3ccccc3CC2)nc(-c2ccccn2)n1", "note": "(0.833333 µM)", "values": [{"measurement": "morphology score", "setting": "[1]", "value": -0.0369}, {"measurement": "SARS-CoV-2 infection rate", "setting": "[2]", "value": "116% (inactive)"}]}, {"compound": "Cc1sc2c(c1C)C(c1ccc(Cl)cc1)=N[C@@H](CC(N)=O)c1nnc(C)n1-2", "note": "(0.833333 µM)", "values": [{"measurement": "morphology score", "setting": "[1]", "value": -0.0333}, {"measurement": "SARS-CoV-2 infection rate", "setting": "[2]", "value": "104% (inactive)"}]}, {"compound": "CC[C@@H](CO)NCCN[C@@H](CC)CO", "note": "[ethambutol] (10 µM)", "values": [{"measurement": "morphology score", "setting": "[1]", "value": -0.117}, {"measurement": "SARS-CoV-2 infection rate", "setting": "[2]", "value": "109% (inactive)"}]}, {"compound": "Nc1c2c(nc3c1CCC3)CCCC2", "note": "[ipidacrine] (10 µM)", "values": [{"measurement": "morphology score", "setting": "[1]", "value": 0.22}, {"measurement": "SARS-CoV-2 infection rate", "setting": "[2]", "value": "83.5% (inactive)"}]}, {"compound": "COc1cc(N2CCN(C)CC2)ccc1Nc1nccc(-c2cn(C)c3cnccc23)n1", "note": "(0.833333 µM)", "values": [{"measurement": "morphology score", "setting": "[1]", "value": 0.377}, {"measurement": "SARS-CoV-2 infection rate", "setting": "[2]", "value": "100% (inactive)"}]}, {"compound": "CCn1cc(C(=O)O)c(=O)c2cc(F)c(N3CCN(C)CC3)cc21", "note": "[pefloxacin] (10 µM)", "values": [{"measurement": "morphology score", "setting": "[1]", "value": 0.158}, {"measurement": "SARS-CoV-2 infection rate", "setting": "[2]", "value": "91.5% (inactive)"}]}, {"compound": "CC(C)(C(=O)O)c1ccc(C(=O)CCCN2CCC(OC(c3ccccc3)c3ccccc3)CC2)cc1", "note": "[carebastine] (10 µM)", "values": [{"measurement": "morphology score", "setting": "[1]", "value": 0.0702}, {"measurement": "SARS-CoV-2 infection rate", "setting": "[2]", "value": "103% (inactive)"}]}]}
